# About 14,000 (4.5%) of roughly 310,000 compounds showed an effect of 50% or more. Effects have a minus sign here. The sample as a whole holds a higher share of strong results than the screen did.
# Molecular target: human ether-à-go-go-related gene (hERG) potassium channel (human, UniProt Q12809)
# Assay: primary screen, population patch clamp on CHO cells stably expressing hERG; higher = less effect of the substance
# 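Further: peak tail current of the secondary pulse compared with the same well before compound.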
# Chain of human ether-à-go-go-related gene (hERG) potassium channel (Q12809 whole entry, looked up): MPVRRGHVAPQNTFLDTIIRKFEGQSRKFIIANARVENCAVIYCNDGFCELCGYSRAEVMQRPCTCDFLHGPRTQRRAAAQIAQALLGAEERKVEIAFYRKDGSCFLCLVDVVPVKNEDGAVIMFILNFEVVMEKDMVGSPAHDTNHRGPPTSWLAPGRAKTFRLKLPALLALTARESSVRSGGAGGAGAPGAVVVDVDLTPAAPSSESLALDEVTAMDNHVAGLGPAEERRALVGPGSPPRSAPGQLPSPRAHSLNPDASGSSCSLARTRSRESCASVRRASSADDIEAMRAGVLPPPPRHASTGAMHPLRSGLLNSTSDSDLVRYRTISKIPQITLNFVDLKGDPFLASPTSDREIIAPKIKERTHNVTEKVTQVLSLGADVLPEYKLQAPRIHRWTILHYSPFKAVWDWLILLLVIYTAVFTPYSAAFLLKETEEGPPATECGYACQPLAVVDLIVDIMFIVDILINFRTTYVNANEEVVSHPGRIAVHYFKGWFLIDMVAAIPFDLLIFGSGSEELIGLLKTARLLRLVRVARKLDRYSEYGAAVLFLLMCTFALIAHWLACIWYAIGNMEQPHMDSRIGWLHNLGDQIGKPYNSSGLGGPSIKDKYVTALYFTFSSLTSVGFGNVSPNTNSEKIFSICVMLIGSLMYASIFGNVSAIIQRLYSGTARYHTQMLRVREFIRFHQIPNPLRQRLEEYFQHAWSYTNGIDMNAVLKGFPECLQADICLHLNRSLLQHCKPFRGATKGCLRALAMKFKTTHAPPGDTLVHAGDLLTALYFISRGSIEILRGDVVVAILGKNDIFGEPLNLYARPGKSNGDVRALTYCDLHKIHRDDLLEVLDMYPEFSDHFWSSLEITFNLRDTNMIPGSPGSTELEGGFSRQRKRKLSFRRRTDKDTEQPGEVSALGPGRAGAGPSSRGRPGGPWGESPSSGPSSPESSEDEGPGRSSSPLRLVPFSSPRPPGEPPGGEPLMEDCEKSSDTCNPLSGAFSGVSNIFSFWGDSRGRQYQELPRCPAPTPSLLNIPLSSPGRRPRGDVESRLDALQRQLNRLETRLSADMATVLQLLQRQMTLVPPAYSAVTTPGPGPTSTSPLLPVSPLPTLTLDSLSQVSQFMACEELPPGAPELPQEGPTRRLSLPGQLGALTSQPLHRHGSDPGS
row,Structure (SMILES),"hERG current change (%, negative = inhibition) at 10uM [%]"
1,CC(C)n1nnc2ccccc2c1=O,10
2,COc1ccccc1N1CCN(C(=O)CCCn2c(=O)[nH]c3ccsc3c2=O)CC1,4.33
3,O=C(Cn1c(=O)oc2ccccc21)Nc1ccccc1C(F)(F)F,21.6
4,CCCN1CCN(CCCNC(=O)c2ccc3nc(N4CCC(C)CC4)sc3c2)CC1,-50.7
5,O=C(CCc1nnc2ccc(NCc3ccco3)nn12)N1CCN(c2ccccc2F)CC1,-20.5
6,COC(=O)c1cccc(C(=O)N2CCCC(C(=O)c3cc(F)ccc3F)C2)c1 (centres unmarked),-21
7,COc1ccccc1NC(=O)C1CCCCN1S(=O)(=O)c1ccc(F)cc1 (centres unmarked),-27.9
8,C(=N\Nc1nc(N2CCOCC2)nc(N2CCOCC2)n1)/c1ccco1,30.2
9,Cc1ccccc1C(=O)Nc1ccnn1C1CCN(Cc2ccncc2)CC1,-45.1
10,c1ccc(-c2ccccc2OCCCCn2ccnc2)cc1,-26.4
11,CN(C)CCCNC(=O)c1cc(C(=O)c2ccccc2)c[nH]1,10.5
12,COc1ccc(CN2CCN(CCCCOc3ccc(Cl)cc3)CC2)c(OC)c1OC.O=C(O)C(=O)O,-74.4
13,CC(C)CCN1CCN(Cc2nc(-c3ccccc3)cs2)CC1CCO (centres unmarked),-62.7
14,Cc1ccc([N+](=O)[O-])cc1S(=O)(=O)NCCc1cn2ccccc2n1,-2.95
15,CCn1c(C)nnc1SCC(=O)Nc1ccc(C(C)=O)cc1,11.5
16,CCOC(=O)c1ccc(NC(=O)c2ccccc2C)cc1,-21.2
17,CCOC(=O)N1CCC(NC(=O)C2CCCN(C(=O)N3CCOc4ccccc43)C2)CC1 (centres unmarked),3.21
18,O=C(c1ccc(N2CCCCC2)c([N+](=O)[O-])c1)N1CCN(c2ccccn2)CC1,-66.8
19,ClCCCc1cn(C[C@H]2CC[C@@H]([C@@H]3CC[C@H](Cn4cc(CCCCl)nn4)O3)O2)nn1,-33.6
20,COc1ccccc1CNC(=O)Cn1cnnn1,14.5
21,Cc1c(C(=O)N2CCN(c3ncccn3)CC2)oc2ccc(Cl)cc12,-23.3

row,Structure (SMILES),"hERG current change (%, negative = inhibition) at 10uM [%]"
1,Cc1ccc(C(=O)NC2CCN(C(=O)Nc3ccc(F)cc3)CC2)cc1,1.24
2,CCN(CC(=O)NC(=O)NCc1ccccc1)Cc1ccccc1,-20.6
3,CCN(CC)c1ccc(C2C(C(=O)OCCOC(C)C)=C(C)NC3=C2C(=O)CCC3)cc1 (centres unmarked),-12.3
4,COc1ccc(CNC(=O)C2CCCN(Cc3nc(-c4cccc(C)c4)oc3C)C2)cc1 (centres unmarked),-63.8
5,Cc1cccc(C(=O)NNC(=O)CCC(=O)Nc2cccc(Cl)c2C)c1,9.03
6,O=C(CSc1cn(CCNC(=O)c2ccccc2)c2ccccc12)NCC1CCCO1 (centres unmarked),-10.9
7,CCCn1cnc2cc(NCc3cccc(OC)c3O)ccc21,-29.3
8,O=C(COC(=O)c1ccco1)NCc1cccs1,12.4
9,Cc1nc2c(-c3ccc(F)cc3)c(C)nn2c(C)c1CCC(=O)NC(C)CCc1ccco1 (centres unmarked),-68.8
10,CCOc1ccccc1C1CC(=O)Nc2cc(OC)c(OC)cc21 (centres unmarked),13.2
11,CCC(=O)OC1(C)C(=O)C=C2C=C(C3CC3)OC=C2C1=O (centres unmarked),12.5
12,CC(NCc1ccc(S(N)(=O)=O)cc1)C(=O)Nc1cc([N+](=O)[O-])ccc1Cl (centres unmarked),-45.8
13,O=C(NCc1ccco1)C1CCCN(S(=O)(=O)c2cccc3cccnc23)C1 (centres unmarked),0.148
14,CCCCNC(=O)O[C@H]1C[C@@H]2CCN3C(=O)CCC(C)(C)[C@H](C1)[C@H]23,-23.5
15,O=C(NCCCN=C1NS(=O)(=O)c2ccccc21)c1ccc(S(=O)(=O)N2CCOCC2)cc1,4.24
16,CC1CCCN(CCCNC(=O)c2cc3c(Cl)nc4ccccc4c3s2)C1 (centres unmarked),-55.6
17,O=C1CCCC(=O)N1c1ccc(O)cc1,2.73
18,CCOc1ccc(/C=N/NC(=O)C2(O)c3ccccc3-c3ccccc32)cc1,4.13
19,COc1ccccc1C(=O)N1CCN(Cc2nc3cc([N+](=O)[O-])ccc3n2C)CC1,-67.6
20,Cc1c(O)ccc2c(CN3CCN(CCO)CC3)cc(=O)oc12,3.5

# Reference: publication PMC4336329 (PLoS ONE, 2015)
